# Laboratory results taken from the OligoGym collection.
# Biological target: C4orf45
# Experiment: pooled miR-30 sensor sort-seq; sequence = guide strand
# Settings: shRNA
# Also: reference of the scale not given here.
row,Sequence,sensor-assay potency score (higher = more potent)
1,TTTTTCTAACGCCAGATGCTGT,-0.936
2,TTATGTAGTCTGGACCTGTAAA,-1.37
3,TTCCTTTTTTGGTAGCTTCGGC,-0.246
4,TTATACTGTGGTATTCTCCAAC,-0.109
5,TTATATTTTGCTGGCAAGCTTC,-1.08
6,TATTTTGCTGGCAAGCTTCTAT,-0.0491
7,TCTCTGATCAGTGTCCTCGAAA,-0.979
8,TTAGGTGGTTTGGAAGCTCTTG,-0.244
9,TAGGTGGTTTGGAAGCTCTTGG,-0.261
10,ATAAATATCTGAGATCTCCAGT,0.467
11,TTTTGGTAGCTTCGGCAGCTTA,-1.74
12,TAATCCTTTATGTAGTCTGGAC,-0.844

# Biological target: C5AR1
# Experiment: as above
# Settings: shRNA
row,Sequence,sensor-assay potency score (higher = more potent)
1,TGATGCTGTACAATGGACGTGA,0.655
2,TTAGAAGTTTTATCCACAGGGG,-0.274
3,TTCTACTTGTCTGTATTCTGAG,0.386
4,TCTTCAGTCAACACGTTCCGGA,-0.631
5,TCTACTTGTCTGTATTCTGAGT,-0.792
6,TTGAGGTCCAGGGTATCCTTGT,-0.809
7,TACTCCTCCCGGACCACCCGGT,-0.108
8,TTTTAAGCGAGAATCTTTCTAC,0.0632
9,TAACTCACTTACAAGAGCTTAG,-0.132
